# From PubChem BioAssay AID2111 (National Center for Advancing Translational Sciences (NCATS), 2009)
# Unmarked numbers belong to inactive results. Activity calls are given as the source filed them. Calls follow the shape of the dose curve; as a rule, active = well fitted curve in either direction with a large enough effect; inconclusive = small, poorly fitted or top-dose-only effect; inactive = no such curve, though single readings can be large or run the other way.
# Biological target: Lysosomal alpha-glucosidase (Homo sapiens) (UniProt P10253)
# Experiment: Confirmation of Inhibitors and Activators of Human alpha-Glucosidase From Spleen Homogenate Using an Alternate Red Fluorescent Susbtrate
# Conditions: resorufin-glucoside fluorescence; series mostly up to 62.8 µM; activity change, negative = inhibition: at the top concentration
# Excerpt: NIH Chemical Genomics Center [NCGC] NIH Molecular Libraries Probe Production centers Network [MLPCN] MLPCN Grant: 1R03MH084841-01 Assay Submitter (PI): Wei Zheng NCGC Assay Overview: Alpha-glucosidase is responsible for hydrolysis of terminal, non-reducing 1,4-linked alpha-D-glucose residues with release of alpha-D-glucose. It is a lysosomal hydrolase that is required for the degradation of a small percentage (1-3%) of cellular glycogen in human. Deficiency of this enzyme results in glycogen-storage disease type II (GSDII), also referred to as Pompe disease, an autosomal recessive disorder. Structurally normal glycogen is accumulated in lysosomes and cytoplasm in affected patients, primarily in muscle tissues. Excessive glycogen storage within lysosomes may interrupt normal functioning of other organelles and leads to cellular injury. In turn, this leads to enlargement and dysfunction of the entire organ involved (eg, cardiomyopathy and muscle weakness). It has reported that the improper folding and trafficking of alpha-glucosidase resultinged from the genetic mutations may account for a significant number of Pomrope patients. […] We optimized this alpha-glucosidase assay in 1536-well plate format for identifying the novel small molecule inhibitors with the structures other than the sugar analogs in order to develop the new pharmacological chaperones. In particular, this assay is directed towards discovering compounds active in a more natural setting, tissue homogenate, that may have been missed by screens of the purified enzyme under more stringent conditions. This assay attempted to confirm hits from the primary screening using an alternate fluor than the primary screen used.
# NCGC Assay Protocol Summary: This is a fluorogenic enzyme assay with Resorufin-alpha-D-glucopyranoside as the substrate and human spleen homogenate containing alpha-glucosidase as the enzyme preparation. Upon hydrolysis of this fluorogenic substrate, the resulting product, resorufin (which excites at 573 nm and emits at 610 nm) can be detected by a fluorescence plate reader. Data were normalized to the controls for basal activity (without enzyme) and 100% activity (with enzyme). The AC50 values were determined from concentration-response data modeled with the standard Hill equation. Assay buffer: 50 mM citric acid (titrated with potassium phosphate to pH 5.0), 0.01% Tween-20 (pH 5.0 is an optimal condition for this enzyme assay) 1536-well assay protocol for the alpha-glucosidase from human spleen homogenate: (1) Add 2 ul/well spleen homogenate (1 ug) (2) Add 23 nL compounds in DMSO solution. The final titration was 0.5 nM to 58 uM. (3) Add 2 ul of substrate (1 mM final) (4) Incubate at 37 C for 40 min (5) Add 2 ul stop solution (1M NaOH and 1M Glycine mixture, pH 10) (6) Detect the assay plate in a ViewLux plate reader (PerkinElmer) with […]. Keywords: Alpha-glucosidase, Pompe Disease, pharmacological chaperone, chaperone therapy, high throughput screening, alpha-glucosidase inhibitor, MLSMR, MLSCN, NIH Roadmap, qHTS and NCGC
Compound,"activity change, negative = inhibition",Potency
CC(=O)c1ccc(N2CCN(S(=O)(=O)c3ccc(N4CCCC4=O)cc3)CC2)cc1,2.9%,–
O=C1Cc2cc(S(=O)(=O)N3CCN(c4ccc(O)cc4)CC3)ccc2N1,–,11.9 µM [inhibitor] (active)
CCCN1CNc2c(c(=O)[nH]c(=S)n2CCc2cccc(OC)c2)C1,–,10 µM (active)
CC(=O)c1ccc(N2CCN(S(=O)(=O)c3ccc4c(c3)CCC(=O)N4)CC2)cc1,9.43%,–
COc1ccc(N2CCN(S(=O)(=O)c3ccc4c(c3)CC(=O)N4)CC2)cc1,–,6.68 µM [inhibitor] (active)
CCCN1CNc2c(c(=O)[nH]c(=S)n2CCc2cc(OC)ccc2OC)C1,–,12.6 µM (active)
COc1ccc(CCn2c3c(c(=O)[nH]c2=S)CN(C)CN3)cc1OC,–,31.6 µM (active)
CCCN1CNc2c(c(=O)[nH]c(=S)n2CCc2c(Cl)cccc2Cl)C1,–,5.01 µM (active)
CCCN1CNc2c(c(=O)[nH]c(=S)n2CCC(C)(C)C)C1,2.22%,–
CCCN1CNc2c(c(=O)[nH]c(=S)n2CCc2cccs2)C1,–,31.6 µM (active)
O=C1Cc2cc(S(=O)(=O)N3CCN(c4ccc(Cl)cc4)CC3)ccc2N1,-28.1% [at 130 µM],–
